Data: PubChem BioAssay (NCI)
About 83,000 compounds went through this panel and 20% of them were active in at least one assay; those are over-represented in the sample as a whole.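 The endpoint reported here, percent growth, reads 100 for growth as untreated, 0 for no net growth and -100 for all cells dead.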 Calls of active or inactive are those of the source.

Each compound was assayed on IGROV1 ovarian (assay: NCI-60 one-dose screen, 48 h (100 = growth as untreated, 0 = no growth, -100 = all killed)). Settings: 10 µM unless noted.
Method: Growth inhibition of the IGROV1 human tumor cell line is measured as a screen for anti-cancer activity. Cells are grown in 96 well plates and exposed to the test compound for 48 hours. Compounds are tested at a single concentration, which is 10^-5 M for most compounds. The reported endpoint is percent growth (GI% or GIPRCNT), where numbers from 0 - 100% represent growth inhibition, and numbers from -100% - 0 represent cell death. For example, a value of 40 represents 60% growth inhibition. A value of 0 means no net growth occurred over the course of the experiment. A value of -40 indicates 40% of cells at the beginning of the experiment died by the end of the experiment. A value of -100 means all cells are dead at the end of the experiment.
NCI-60 Human Tumor Cell Lines Screen was performed using the standard one-dose NCI protocol, which is described in more detail at https://dtp.cancer.gov/discovery_development/nci-60/default.htm.
Compounds with GIPRCNT values below 10 were considered active. Activity score was based on GIPRCNT using the following formula: […]
Score is 0 for GIPRCNT values of 100 or above, 50 for GIPRCNT values of 0, and 100 for GIPRCNT values of -100.

| Structure (SMILES) | growth |
| --- | --- |
| O=C(NC1CC(F)C1)c1cc2cccnc2n1-c1ccc(Cl)c(Cl)c1 (stereo not given) | 86.7% (inactive) |
| O=C1c2ccccc2C(=O)C1c1ccc(Br)cc1 | 104% (inactive) |
| COc1ccc(/C=C2\CN(C(=O)C(Cl)Cl)C/C(=C\c3ccc(OC)cc3)C2=O)cc1 | -50.7% (active) |
| O=C(O)COc1ccc(Cl)c(Cl)c1 | 107% (inactive) |
| C#CCOc1cccc(-c2ncnc3cc(NC(=O)C=C)ccc23)c1 | 33.5% (inactive) |
| Cc1nn(-c2cc(NC3CCC(O)CC3)c3c(=O)[nH]c(CCC(F)(F)F)cc3c2)c2c1C(=O)CC(C)(C)C2 (stereo not given) | 55.2% (inactive) |
| Cc1nnc(-c2ccc3c(c2)nc(/C=C/c2ccccc2)n3C2CCCCC2)o1 | 77.1% (inactive) |
| Cc1ccc(/C=C/C(=O)c2ccc(-n3cc(CN4CCN(c5cc6c(cc5F)c(=O)c(C(=O)O)cn6C5CC5)CC4)nn3)cc2)cc1 | 69.9% (inactive) |
| CN1CCN(CCCOc2cccc3nc(Nc4ccc(F)c(F)c4)ccc23)CC1 | -12.4% (active) |
| COc1ccc(/C=C/c2ccc3ccccc3n2)c(OC)c1 | 59.9% (inactive) |
| O=C(CI)NC(=O)NC(=O)NCc1ccccc1 | 21.1% (inactive) |
| Cc1nc2ccccc2c(/C=C/c2ccccc2)c1C(=O)/C=C/c1ccccc1 | 18.5% (inactive) |
| CN1CCN(Cc2ccc(NC(=O)c3cncc(C#Cc4cnc5ccc(Cl)nn45)c3)cc2C(F)(F)F)CC1 | 1.12% (active) |
| CC1(C)OB(O)c2cc(-c3nc4ccc5[nH]ncc5c4c4c3CCCC4)ccc21 | 38.7% (inactive) |
| COc1ccc(/C=C/C(=O)c2cc(OC)c(OC)c(OC)c2)cc1OCC(=O)Nc1nc2ccc(OC(F)(F)F)cc2s1 | -1.97% (active) |
| COc1ccc(/C(C)=C(\c2ccc(Cl)cc2)c2ccc(OCCN3CCCCC3)cc2)cc1 | 64.5% (inactive) |
| CSC(SC)=C(C#N)c1nc2ccccc2s1 | 49.3% (inactive) |
| CNC1=CC(=O)c2c(C(=O)OC)c(C)[n+]([O-])c(C)c2C1=O | 70.2% (inactive) |
| CC1(C)CC[C@]2(C(=O)N[C@H](CO)Cc3ccccc3)CC[C@]3(C)C(=CC[C@@H]4[C@@]5(C)CCCNC(C)(C)[C@@H]5CC[C@]43C)[C@@H]2C1 | 65.1% (inactive) |
| Nc1nc(N)c(N=Nc2ccccc2)c(-c2ccccc2)n1 | 15.3% (inactive) |

| Structure (SMILES) | growth |
| --- | --- |
| N#C/C(=C\c1ccc([N+](=O)[O-])cc1)n1nnc2cc(F)c(F)cc21 | -10.9% (active) |
| O=C(O)c1cn(C2CC2)c2cc(N3CCN(C(=O)Nc4nc(-c5ccc(Br)cc5)cs4)CC3)c(F)cc2c1=O | 28.8% (inactive) |
| COc1ccc(/C=C/C(c2cc(OC)c(OC)c(OC)c2)n2ccnc2)cc1O (stereo not given) | 55.7% (inactive) |
| O=C(/C=C(O)/C=C/c1cccc2[nH]ccc12)/C=C/c1cccc2[nH]ccc12 | 70.3% (inactive) |
| COc1ccc(/C=C(/C(=O)n2cnnn2)c2cc(OC)c(OC)c(OC)c2)cc1 | 41.4% (inactive) |
| COC(=O)/C=C1/SC(=Nc2ccc([N+](=O)[O-])cc2)N(CCc2c[nH]c3ccc(O)cc23)C1=O | 42.6% (inactive) |
| COc1ccc(-c2nc(/C=C3\C(=O)N(C)c4ccccc43)c3ccccn23)cc1 | 69.7% (inactive) |
| COc1ccc(-c2nc3c(N)c(CO)cnc3s2)cc1 | 84.7% (inactive) |
| CC1=CCC(OC(=O)C(C)(C)CC(O)(C(C)O)C(O)C2(C)C=CC(Cc3ccc(C(C)C)cc3)(C(C)C)CC2)(C(C)C)CC1 (stereo not given) | 95.5% (inactive) |
| O=C(Nc1cnc(Nc2ccc(N3CCOCC3)nc2)nc1Oc1ccc(C(F)(F)F)cc1)c1ccncc1 | 94% (inactive) |
| Cc1ccnc(Nc2ccc([N+](=O)[O-])c(NCCN3CCOCC3)n2)c1 | 28.4% (inactive) |
| COc1ccc(-c2nc(-c3cn(C)c4ncccc34)cs2)cc1 | 17.9% [100 µM] (inactive) |
| C=C(CNCCO)[C@@H]1CC[C@]2(CO)CC[C@]3(C)[C@H](CC[C@@H]4[C@@]5(C)CCC(N)C(C)(C)[C@@H]5CC[C@]43C)[C@@H]12 (stereo not given in full) | 65.3% (inactive) |
| CC1(C)CC(=O)c2c(nn(-c3ccc(Br)cc3)c2-c2cn(-c3ccccc3)nc2-c2cccnc2)C1 | 93.9% (inactive) |
| O=C(Cc1ccccc1)Nc1cccc(N=Cc2ccccc2O)c1 | 111% (inactive) |
| CN1CCN(Cc2ccc(NC(=O)c3cncc(C#Cc4cnc(N)c5ncccc45)c3)cc2C(F)(F)F)CC1 | -50.8% (active) |
| O=C1/C(=C/c2ccccn2)NC(=S)N1c1ccccc1Cl | 46.1% (inactive) |
| CCOC(=O)CC1CSC(Nc2ccccc2)=N1 (stereo not given) | 103% (inactive) |
| C=CN(C(=O)N1CCN(c2cc3c(cc2F)c(=O)c(C(=O)O)cn3C2CC2)CC1)c1nc(-c2ccc(OC)cc2)cs1 | 39.6% (inactive) |
| CN(CCCNC(=O)CCOCCOCCOCCNC(=O)Cc1ccc2ccc3cccc4ccc1c2c34)CCCNc1cc(-c2ccc3ccccc3c2)nc2ccccc12 | -43.8% (active) |
